HT1080 IDH1KD tx: HT-1080 IDH1 knockdown cell toxicity (counter line); Potency, µM (titrated, usually from 46.1 µM), for inactives: at the top dose activity, negative = toxicity, most hits filed as cytotoxic; HT-1080 IDH1 knockdown viability, ATP luminescence, 48 h; AID 686971; 360,000 compounds, 2% hits;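 further: potency means the concentration at half of the fitted maximal effect; 0% = DMSO wells and -100% = cell-free medium wells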
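Using the IDH1-knockdown HT-1080 line run in the same batch and compound series as the NT line, viability after 48 h at 37 °C was determined by CellTiter-Glo luminescence and expressed as % activity.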
IL-1B inflam inh: blocks inflammasome-driven IL-1 beta release. THP-1 LPS/ATP IL-1B secretion, AlphaLISA, 16 h; active compounds read low. activity change, % at 57.5 µM. 360,000 compounds, 4.7% hits. AID 743279; in the data active means activity change below about -50%; inconclusive means mostly about -30% to -49%
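THP-1 cells pretreated 1 hr with compounds (up to 57.5 uM final), then stimulated with LPS (250 ng/mL final) plus ATP (1.25 mM final); secreted IL-1B measured by AlphaLISA after 16 hr, decreased signal indicating inhibition.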
HT1080NT lethal: kills 2HG-producing HT-1080-NT fibrosarcoma cells; 360,000 compounds, 1.6% hits; Potency, µM (titrated, usually from 46.1 µM), for inactives: top-dose activity, negative = less viability, hits mostly cytotoxic; AID 686970; HT-1080-NT fibrosarcoma viability, CellTiter-Glo ATP luminescence, 48 h;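 further: NT is the 2HG producing partner of a matched IDH1 knockdown line; potency means the concentration at half of the fitted maximal effect; 0% = DMSO-treated cells and -100% = media-only wells without cells; nearly all actives have a fitted effect of over 55% in size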
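Viability by CellTiter-Glo luminescence after 48 h compound exposure at 37C of HT-1080-NT cells (750/well, RPMI, 5% FBS). % activity scaled between DMSO wells and medium-only wells, then curve-fitted and categorized by curve class.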
DT40 TDP1 CPT: growth inhibition of DT40 Tdp1-/-;hTDP1 cells with camptothecin (screen for TDP1 inhibitors); Potency, µM (titrated, usually from 46.2 µM), inactives show top-dose activity change, negative = growth inhibition, hits mostly inhibitors; 420,000 compounds, 12% hits; chicken DT40 Tdp1-/-;hTDP1 cells + 20 nM CPT, ATP luminescence, 48 h; further: potency means the concentration at half of the fitted maximal effect; nearly all actives have a fitted effect of over 55% in size
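Cell growth measured by CellTiter-Glo luminescence after a minimum 48 h, 37 C compound exposure with 20 nM CPT in Tdp1-knockout DT40 cells stably expressing hTDP1, seeded 400/well; qHTS titration format.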
TDP1 cell noCPT: qHTS for Inhibitors of human tyrosyl-DNA phosphodiesterase 1 (TDP1): qHTS in cells in absence of CPT | 420,000 compounds, 15% hits | Potency, µM (highest dose often 46.2 µM), inactives show at the top dose activity change, negative = growth inhibition, usual class: inhibitors | DT40 Tdp1-/- hTDP1 cells, no CPT, ATP luminescence, 48 h | AID 686978, 2013; further: potency means the concentration at half of the fitted maximal effect; nearly all actives have a fitted effect of over 55% in size
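Seeded 400 DT40-hTDP1 cells/well (vehicle DMSO, no 20 nM CPT); pinned compounds; ≥48 hr at 37 °C; CellTiter-Glo luminescence as viability measure.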
Numbers without * were called inactive; ? = inconclusive; . = no result shown; [ ] = dose if it differs, or a comment. Hits are enriched below; roughly 19% of the tested compounds scored in any of these assays. Unless noted, the call rests on the fitted dose curve; in most records, active means well fitted curve in the direction sought with a large enough effect; inconclusive means small, poorly fitted or top-dose-only effect, or another doubt; inactive means no such curve, though single readings can be large; an effect the other way counts as inactive or inconclusive. Unless noted, on the % scale 0 is the no-effect control and ±100 the full control effect.

SMILES	HT1080 IDH1KD tx	IL-1B inflam inh	HT1080NT lethal	DT40 TDP1 CPT	TDP1 cell noCPT
Cc1ccc2c(=O)cc(C(=O)Nc3ccc(S(=O)(=O)N4CCCCCC4)cc3)oc2c1	.	.	.	-8%	-7%
N#CCCn1cc(C(=O)O)c(-c2ccc3ccccc3c2)n1	10%	1	18%	8%	1%
CC(C)Cn1c(N)c(C(=O)COC(=O)[C@H](C)NC(=O)c2ccccc2Cl)c(=O)n(C)c1=O	-1%	7	-8%	?	-29%
COc1ccc(Br)cc1C(=O)Nc1ccc(C(=O)NCC(C)C)cc1	-3%	?	-5%	-13%	?
CCC(Cc1ccccc1)NC(=O)C1CCC(CNc2c(N3CCCC3)c(=O)c2=O)CC1 (stereo not drawn)	-4%	-12	1%	-1%	-18%
COCCNC(=O)c1ccc(CS(=O)(=O)c2ccccc2)o1	2%	10	0%	18µM*	16µM*
O=C1CC(N2CCN(c3ccc(O)cc3)CC2)C(=O)N1Cc1cccs1 (stereo not drawn)	?	13	?	-13%	?
CCn1cc2nc(SCc3cccc(C(F)(F)F)c3)n(CCc3ccccc3)c(=O)c2n1	.	.	.	23µM*	13µM*
CCOC(=O)COc1ccc(-c2nnn(CC(=O)Nc3ccccc3)n2)cc1	.	.	.	-7%	-16%
NC(=S)N/N=C/c1cccc(/C=N/NC(N)=S)c1	30%	-100*	28%	-9%	-24%
Cc1ccc(Cc2c(-c3ccco3)nc3c(C)cc(Br)cn23)cc1	15µM*	-70*	26µM*	3.7µM*	6.5µM*
CCOC(=O)C(=O)/C(=C\N(C)C)c1onc(-c2c(Cl)cccc2Cl)c1C(=O)OC	21%	-3	9%	?	?
COCc1cc(=O)oc2cc(NC(=O)c3ccc(C(C)(C)C)cc3)ccc12	6%	-12	6%	9.2µM*	15µM*
CCC1CCCCN1C(=O)Cn1c(=O)n(CC2CCC(C(=O)NC)CC2)c(=O)c2sccc21 (stereo not drawn)	.	.	.	-26%	-9%
Cc1cc(C)c2nc(C(F)(F)F)nc(N3CCN(C(=O)c4ccco4)CC3)c2c1	0%	?	-10%	26µM*	?
CCOc1ccccc1C(=O)NC(C(=O)OCn1nnc2ccccc2c1=O)C(C)C (stereo not drawn)	8%	10	15%	?	26µM*
CNc1cncc(-c2cc(OC)ccc2OC)n1	-1%	-15	-9%	-6%	-11%
O=C(NCc1ccco1)C1CCN(C(=O)N2CCOc3ccc(Cl)cc32)CC1	.	.	.	-27%	?
Cc1ccc(NC(=O)c2cc([N+](=O)[O-])ccc2NCc2cccnc2)cc1	?	?	-1%	-14%	-24%
COc1ccc(OC(C)C(=O)NC2CCCCCCC2)cc1 (stereo not drawn)	2%	-10	-5%	-25%	-8%
COc1ccc(Cl)cc1NC(=O)Cn1nc(Cc2ccncc2)c2ccccc2c1=O	.	.	.	?	23µM*
CCN(CC)C(=O)CSC1=N/C(=C/c2ccco2)C(=O)N1c1ccc(OC)c(Cl)c1	0%	-54*	-11%	21µM*	?
COC(=O)c1cccc(C23CC4(C2)[C@H](CN(C)[C@@H]4c2ccccc2)C3c2ccc(C(F)(F)F)cc2)c1 (stereo partly drawn)	5%	7	-17%	?	?
CC(=O)c1ccc(-c2cccc(-c3cc(=O)oc4ccc(C(C)(C)C)cc34)c2)cc1	0%	-30	-4%	?	?
CCOC(=O)c1cc(-c2ccc(C)cc2)n(CC(=O)NC2CCCCCC2)c1C	.	.	.	23µM*	?
SMILES	HT1080 IDH1KD tx	IL-1B inflam inh	HT1080NT lethal	DT40 TDP1 CPT	TDP1 cell noCPT
O=C(COC(=O)c1ccc(O)cc1)Nc1cc(C(F)(F)F)ccc1Cl	2%	47	0%	-4%	0%
CCOc1ccc(Nc2cc(C(=O)NCc3ccccc3Cl)c3ccccc3n2)cc1	.	.	.	10µM*	?
CC(C)n1c(CCC(=O)O)ccc1-c1ccccc1	-1%	15	-7%	4%	2%
Cc1ccc(NC(=O)c2cnc(N3CCCCC3)c3ccccc23)c(C)c1	.	.	.	?	-23%
CC(=O)CCc1c(C)nc2ccc(C)cc2c1Cl	-16%	?	-23%	-8%	5.2µM*
Cc1cc(C)nc(/N=C(\N)Nc2ccc3c(c2)OCCO3)n1	?	-78*	-21%	21µM*	?
CN1C[C@@H]2C(c3ccc(C(F)(F)F)cc3)C3(c4ccc(C#N)cc4)CC2(C3)[C@H]1c1ccccc1 (stereo partly drawn)	-3%	3	-1%	10µM*	23µM*
COc1ccc(CCNC(=O)CCCCn2c(=O)c3ccccc3n(CC(=O)Nc3ccccc3C)c2=O)cc1OC	.	.	.	-10%	1%
Cc1cc([N+](=O)[O-])c(C)cc1-c1ccc(/C=N/NC(=O)c2cccnc2)o1	2%	-23	7%	16µM*	16µM*
N/C(=N\OC(=O)COc1ccc2ccccc2c1)c1ccccn1	?	-58*	?	-1%	-10%
CC(Sc1nnc(N)s1)c1ccccc1Cl (stereo not drawn)	-2%	54	0%	-28%	-8%
N/C(Cc1ccc([N+](=O)[O-])cc1)=N\OC(=O)c1ccc2ccccc2c1	?	3	18µM*	9.2µM*	?
CCOC(=O)c1cccc(NC(=O)CCc2nc3cccnc3n2-c2ccccc2)c1	.	.	.	-27%	-28%
O=C(NC(=S)Nc1c(Cl)cc(Cl)cc1Cl)c1ccccc1	-22%	-1	-6%	23µM*	9.2µM*
CC(C(=O)Nc1ccncc1)(c1ccccc1)c1ccccc1	1%	4	3%	-9%	13%
CCOc1ccc(NC(=O)CN(c2ccc([N+](=O)[O-])cc2)S(=O)(=O)c2ccccc2)cc1	8.2µM*	-9	?	?	?
Cc1cc(C)nc(NC2=NCCN2C(=O)NC2CCCCC2)n1	6%	16	7%	?	16µM*
COc1ccc(/C=C2\SC(=O)N(CCNC(=O)C3=COCCO3)C2=O)cc1	7.3µM*	15	7.3µM*	1.3µM*	1.3µM*
O=C(Nc1cccc(S(=O)(=O)N2CCCCC2)c1)c1ccccc1NS(=O)(=O)c1ccc(F)cc1	23µM*	0	?	?	21µM*
CCCNC(=O)C1(C)CCN1C(=O)c1cc(C)n(C)n1 (stereo not drawn)	19%	25	15%	3%	6%
COc1ccc(C(=O)O)c(O)c1OC	.	.	.	13%	36%
COc1ccc(-c2noc(CCC(=O)N3CCN(c4cccc(C(F)(F)F)c4)CC3)n2)cc1	0%[9.24 µM]	?	-28%	?	23µM*
COc1ccccc1NS(=O)(=O)c1ccc2oc(SCC(=O)N3CCNC3=O)nc2c1	1%	-5	-5%	3.7µM*	?
O=[N+]([O-])c1ccc(CNc2ccc(F)cc2)s1	2%	-85*	-2%	-14%	?
Cc1cccc(N2CCN(S(=O)(=O)c3c(C)[nH]c(C)c3C(=O)N3CCCCC3)CC2)c1C	?	-51*	-24%	21µM*	?
